Reference: PubChem BioAssay AID1508600 (Functional Genomics Laboratory (NCATS/FGL), 2020)
In all, about 53,000 sequences went through this assay and about 3,700 (7%) were called active. Shown is part of a subset that was picked to be rich in actives. Values without a mark were called inactive.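 The calls were made as follows: active = gene knockdowns whose robust z-score for IL-1 alpha signal is at least 2 or at most -2, so actives lie on both sides; inactive = the rest.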

Experiment: Components of the Cytosolic LPS Sensing Pathway: Gene Identification via Genome-wide siRNA Screen;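 also: robust z of the log signal after scaling to non-targeting control siRNA wells of the plate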
Conditions: RAW264.7 macrophages, IL-1a HTRF, actives lie on both sides, screened at 100 nM (by protocol), cells primed 5 h with Pam3CSK4 first
Procedure, shortened: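 IL-1a HTRF of supernatants after 24 hour LipidA transfection of Pam3CSK4-primed (5 hours) RAW264.7 cells, 48h post-siRNA transfection (100 nM). Scores: percent of plate negative-control median, then log-based robust z-score.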

Going from GGUGAAGACCAUCUUGACCTT against Clcnkb to AGACUCGUACACGCAGGAATT against Ggn, the z-score rises from -1.74 to 0.882.

First: GGCAGACAAGUUGUUAAAATT against Nusap1
Second: GGAACAACUCCUGUUCCCATT against Obscn
The z-score of the first is lower: -0.913 for the first, 1.85 for the second.

Compared with GGGAAAGAGAAAUUUAAAGTT against Kcne4, CCCAUCAUUCCUUUCUUACTT against Ndfip2 is lower in z-score: 1.3 for the first, 0.193 for the second.

Going from CCAUUCUUGCCUUUGUGCUTT against Cep55 to CCUGGUACAUCUCUGUUACTT against Olfr449, the z-score rises from -1.63 to 1.53.

Going from GCCACUCUAGCUCGUAUUGTT against Des to GCAAGUCGAGGUAGAUUGCTT against Rap1a, the z-score falls from 0.896 to 0.515.

First: GGACCUAUAGUUCAACAAGTT against Pcf11
Second: CCAUGUGCGACCUGAUAAUTT against Cmtm7
The z-score of the first is higher: 1.08 for the first, 0.155 for the second.

First: CGACAAACUACAUAGCAGATT against Brms1
Second: GCUAUGUGGACGUGACCUATT against Chrnb4
The z-score of the first is higher: 0.823 for the first, -0.739 for the second.

Compared with GCUAUAGACAAGGAGAGUATT against Galnt6, GGUCAUAGGUACGUAUCCGTT against Siglech is lower in z-score: 0.62 for the first, -0.465 for the second.

Compared with CGUUUUUAUGAGGAGGCCUTT against N4bp3, GGAUUGACAGUGGUCUAUATT against Copz1 is higher in z-score: -0.897 for the first, -0.294 for the second.

Going from “GGAGUUAAAACCAUCGUGATT against D16Ertd472e” to CCCUAUGCAAUAUCAAAAUTT against Hnrnpa1, the z-score rises from 0.725 to 1.22.

Compared with GGUAAAUAGCUGUCUUGGCTT against Cerk, GCACAGUUAGCAUUGCUCCTT against Hoxc10 is lower in z-score: -0.622 for the first, -1.48 for the second.

Compared with GGCAGAGUAUGAGUUUGACTT against Camk1, GGCCAAGUGCACCAUCCUATT against Gng13 is lower in z-score: 0.699 for the first, -0.852 for the second.

First: GGAGAAAGCCUUCCAAUUUTT against Kel
Second: GGUAGAGCAUCAGUAUCUATT against Tex16
The z-score of the first is higher: -0.273 for the first, -0.47 for the second.

Going from CCGCACCAUUCAGCUUUUUTT against Mmgt2 to GGCUCGAUUACUGAGUACATT against Bnip2, the z-score rises from 0.446 to 0.884.

Compared with GGCUUUAGUUGUCUUUUAUTT against Cxcr1, GGAGAAAAAGAGAAGUAUUTT against Skint9 is lower in z-score: 0.609 for the first, -0.874 for the second.

Compared with GCAUGAUGGUGCGCUUAAGTT against Ngdn, CCUAUACACCCAUUUUUAATT against Arl2bp is higher in z-score: -0.187 for the first, 0.163 for the second.

First: GCCUAAGGAUCCUGGGUUATT against Orai3
Second: CCGUUUCUAUCGAGUGAAATT against Celf2
The z-score of the first is higher: 1.43 for the first, 0.581 for the second.

Compared with GACUAAACAGAUCUUCUCUTT against Klra15, GGAGAUAAUUGGUUUACAGTT against Vmn1r23 is higher in z-score: -0.651 for the first, -0.647 for the second.

Compared with GCAAUUCAGGUUUACUACATT against Fgg, CCAUAAGGUAACCUGUACATT against Serpinb1c is lower in z-score: 0.00733 for the first, -0.244 for the second.

Compared with GGAUUACAAGACCAUAGAUTT against Clec2g, GGCACCUCUGCUUUUAAAGTT against Mrm2 is higher in z-score: -0.75 for the first, 0.926 for the second.

First: CAUAUUCCUUGCAUUACAATT against Taok3
Second: GGUUCAGAAGUUUGGGAGATT against Mrpl48
The z-score of the first is higher: 0.929 for the first, 0.615 for the second.

Going from GGACUGAUUGAUAAAGUCATT against Srp54a to UAAAAAUGAGCCGGGCAAUTT against Ms4a5, the z-score rises from -0.458 to 1.42.

First: GGAGCAAAGCUAAAUGUUGTT against Far1
Second: GGAUUUGGCAACAGACUUUTT against Ryr2
The z-score of the first is lower: -0.476 for the first, -0.391 for the second.

Going from CACCGUAAUAAUCACACUATT against Zfp667 to GGUUACCAUGUGAAGCAGGTT against Tnfrsf14, the z-score rises from -0.854 to -0.461.

Going from GGAUAACUCCUUAUUUAACTT against Teddm3 to GGAAAACCAGAAAGAAUUUTT against Crnkl1, the z-score falls from 1.25 to -0.334.

Compared with GGAACAAGUUUGUGCUUUCTT against Cpd, GGAUAACCAACAAGGUUUUTT against Mgst1 is lower in z-score: 0.728 for the first, 0.701 for the second.

First: GGUGGAACACAUAUUUUAATT against Tbc1d13
Second: GCUUCACCUGACAAUGACUTT against Tsc22d3
The z-score of the first is lower: 0.837 for the first, 1.2 for the second.

Going from GGCAUACCGAAAGUUAGCCTT against Dnaja2 to GGAGGUCCAGGAUUUUAUATT against Styk1, the z-score rises from -0.724 to 1.12.

Compared with “GCUUCAACAUGCUUUGUUUTT against A430010J10Rik”, CCCUACUCCUCAGAACUUATT against Tbc1d10a is higher in z-score: -0.555 for the first, -0.499 for the second.

First: CCAAAAAGAGCGAUUACCCTT against Shc1
Second: GCGACUGUGGUGGUUACAUTT against Bcas2
The z-score of the first is lower: 0.368 for the first, 0.444 for the second.

Compared with “GGGAAGGAAGAAUUUAUUUTT against 6430571L13Rik”, CCAGGUGUAUAAUAAGAUGTT against Atp8b3 is lower in z-score: 1.24 for the first, 0.271 for the second.

First: GCAAUGACAGAACAUACAGTT against Cts7
Second: GGCAGAAAGAAAUUGAGAATT against Trim42
The z-score of the first is higher: 1.67 for the first, -0.655 for the second.

First: GCUUAUGCCAGUCUGUCAUTT against Hax1
Second: CCAUACAUCAGUACUUACCTT against Olfr553
The z-score of the first is lower: -0.206 for the first, 0.477 for the second.

First: GCGUGUUCGCUUCUUGCUATT against Trub2
Second: CCAUUCAGUCGAUUACAUUTT against Chd9
The z-score of the first is lower: -0.614 for the first, 0.204 for the second.

First: GGACUUUUCUUUUGGAAGGTT against Nbl1
Second: GCCUUUCCACCGAUGAAAUTT against Dpyd
The z-score of the first is higher: -0.08 for the first, -0.473 for the second.

First: GGAGCACAUCUUUUCUGCCTT against Mixl1
Second: CCAAUUAUUAUCCAAGGGCTT against Slc16a6
The z-score of the first is lower: -1.22 for the first, -0.0144 for the second.

Compared with GGAAAAGCAGACAUGUGAUTT against Dedd, CCAUUCAUACCAUACCUGUTT against Tmem50a is higher in z-score: -0.875 for the first, -0.521 for the second.

Compared with GGGCAUUAGGGUGGUAGCATT against Gapdhs, GCUUAGUGGUUCUUAUUUGTT against Olfr893 is higher in z-score: -0.826 for the first, -0.214 for the second.

First: GCUUCAUAUAGACAAAGCCTT against Epo
Second: GGCAAGAUCUUCAAGUGAATT against Eef1g
The z-score of the first is higher: -0.625 for the first, -0.809 for the second.

Compared with GGAACAUUUUGGAAAUGACTT against Fbxo25, CCACCCACUAAACCUAAAUTT against Pcolce is higher in z-score: -0.625 for the first, 0.136 for the second.

Going from GGACACCAAAGUGAAUACATT against Cdhr5 to GGAGAUGGCACAGUCAGUCTT against Slc22a8, the z-score falls from 0.122 to -0.338.

Going from GCUACUGGUUGGGUUGAAGTT against Tbcd to GGAAGCUUUGGGAAACAGUTT against Bmp2, the z-score falls from 1.47 to -0.226.

Compared with GGCCACUUGUCUCAUUGUGTT against Xlr4c, GGAUACCAUCCUAGGCCUGTT against Ephx3 is higher in z-score: -1.93 for the first, -0.603 for the second.

With GCUAGUUAUCUAAUCUCUGTT against Nuak1 the z-score was 2.79 (active).
For GGCUGUGGUAUUUUUGGUUTT against Vopp1, the z-score was 2.15 (active).
In the case of GGUCAGACAGCAAUUCACATT against Gpr146, the z-score was -2.7 (active).
With UUUGAACAGUCACUCCUCGTT against Ipcef1 the z-score was 2.18 (active).
For GGAUAAUUGGGAUGAUGACTT against Sem1, the z-score was -2.24 (active).
For GGUCAUGGAUGUGCACGAUTT against Krt14, the z-score was -2.21 (active).
For GGUAACCUGAUGGCUGAAATT against Zfp692, the z-score was 2.79 (active).
In the case of CCACACCAUAACAACAUUCTT against Olfr800, the z-score was -2.05 (active).
With GAAAGUUUACGGGAAAUCUTT against Klf13 the z-score was 2.04 (active).
For GGAACUGCCUGAAAAAAUGTT against Dcn, the z-score was -2.76 (active).
For “GGUACGAAGGAAAAUUUACTT against 2810407A14Rik”, the z-score was 2.72 (active).
For CGCCCAUGUACAGAUUUGUTT against Olfr429, the z-score was -2.33 (active).
In the case of GGGACAGGUUGAGGUCUAUTT against Vmn1r233, the z-score was 2.01 (active).
In the case of CGCAGAAAGAGCAUCAGAUTT against Atg9a, the z-score was -2.42 (active).
For GCUGCUCAAUCGGAAAUACTT against Clk1, the z-score was -2.06 (active).
For CAGCAUCUUUGAUUGUCUGTT against Tssc4, the z-score was 2.15 (active).
With CCACAGAAUAAGACAAUAUTT against Fbxo34 the z-score was -3.03 (active).
With GCUAUAACCUCACCGAGAATT against Tedc2 the z-score was 2.09 (active).
With GGAAGUUAGUUUCGUUUUATT against Rprd1b the z-score was 2.03 (active).
With GGAAGAAGAAGGAGCUAGATT against Slu7 the z-score was -2.2 (active).
In the case of GGGUUGUGGCUGCUACUAUTT against Pira2, the z-score was 2.18 (active).
With GCCUCAUCGUUGCUGACUATT against Pde3b the z-score was -2.04 (active).
